Results filed as inconclusive are left out. Active and inactive are the calls of the source. How the source made its calls: active means hit-call score of the fitted dose curve at least 0.9, where 1 is the maximum; inconclusive means response in the unintended direction; inactive means score below 0.9.
Molecular target: human Matrix Metalloproteinase-3 (MMP3), MMP3 (gene 4314) (UniProt P08254)
Experiment: NVS_ENZ_hMMP3: NovaScreen (NVS) Enzymatic Assay for human Matrix Metalloproteinase-3 (MMP3) (AID 2283185)
Summary of the method: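 Cell-free recombinant human MMP3 activity, fluorescence intensity read 1 h after dosing. Primary screen duplicate at 25 uM, actives retested in concentration series; loss of signal vs DMSO baseline.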

Sequence of human Matrix Metalloproteinase-3 (MMP3), MMP3 (gene 4314) (P08254 whole entry, looked up): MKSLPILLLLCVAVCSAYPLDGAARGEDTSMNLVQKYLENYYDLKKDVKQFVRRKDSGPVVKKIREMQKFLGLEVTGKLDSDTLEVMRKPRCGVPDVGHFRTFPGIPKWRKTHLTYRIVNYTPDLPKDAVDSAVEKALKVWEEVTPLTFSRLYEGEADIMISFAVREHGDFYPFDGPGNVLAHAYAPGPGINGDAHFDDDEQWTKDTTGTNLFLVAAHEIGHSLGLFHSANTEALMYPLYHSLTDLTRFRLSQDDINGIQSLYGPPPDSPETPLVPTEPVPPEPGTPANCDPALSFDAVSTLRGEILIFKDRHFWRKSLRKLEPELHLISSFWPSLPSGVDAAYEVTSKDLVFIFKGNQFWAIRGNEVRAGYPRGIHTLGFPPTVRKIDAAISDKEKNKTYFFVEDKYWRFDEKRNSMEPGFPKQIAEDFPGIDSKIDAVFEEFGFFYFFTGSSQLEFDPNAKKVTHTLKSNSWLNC

| SMILES | outcome | AC50 |
| --- | --- | --- |
| CC(C)(C)C(O)(CCc1ccc(Cl)cc1)Cn1cncn1 (configuration not stated) | inactive |  |
| Clc1ccc(Cl)c(Cl)c1 | inactive |  |
| CN(C)C(=O)Nc1ccc(Cl)cc1 | inactive |  |
| Cc1ccc(N=C=O)cc1N=C=O |  | 40 µM (active) |
| Oc1ccccc1Cl | inactive |  |
| c1ccc2c(c1)-c1cccc3cccc-2c13 |  | 5.24 µM (active) |
| CN(C)[C@@H]1C(=O)C(C(N)=O)=C(O)[C@@]2(O)C(=O)C3=C(O)c4c(O)cccc4[C@@](C)(O)[C@H]3C[C@@H]12 | inactive |  |
| ClCCOCCCl | inactive |  |

Molecular target: human p21 Activated Kinase 4 (PAK4), PAK4 (gene 10298) (UniProt O96013)
Experiment: NVS_ENZ_hPAK4: NovaScreen (NVS) Enzymatic Assay for human p21 Activated Kinase 4 (PAK4) (AID 2283189)
Description: NVS_ENZ_hPAK4 is a biochemical, single-readout assay that uses extracted gene-proteins in a cell-free assay. Measurements were taken 1 hour after chemical dosing in a 384-well plate.NVS_ENZ_hPAK4 is one of one assay component(s) measured or calculated from the NVS_ENZ_hPAK4 assay. It is designed to make measurements of enzyme activity, a form of enzyme reporter, as detected with fluorescence intensity signals by Fluorescence and electrophoretic mobility shift technology.Data from the assay component NVS_ENZ_hPAK4 was analyzed into 1 assay endpoint. This assay endpoint, NVS_ENZ_hPAK4, was analyzed in the positive analysis fitting direction relative to DMSO as the negative control and baseline of activity. Using a type of enzyme reporter, loss-of-signal activity can be used to understand changes in the enzymatic activity as they relate to the gene PAK4. Furthermore, this assay endpoint can be referred to as a primary readout, because this assay has produced multiple assay endpoints where this one serves a enzymatic activity function. To generalize the intended target to other relatable targets, this assay endpoint is annotated to the kinase intended target family, where the subfamily is serine/threonine kinase.
Binding assays used specific radioligands (tritiated, iodinated) with non-radioactive competitive displacement ligands in agonist or antagonist protocols (as indicated) and various reference compounds and inhibitors to titrate specific binding to receptors and transporters. Most enzyme assays (CYPs, kinases, phosphatases, proteases, HDACs) used recombinant protein and specific substrates (fluorescence mostly, some colorimetric and radioactive) and inhibitors, followed by a biochemical separation of substrate and product. All assays for the biochemical HTS were initially run in duplicate at a single concentration (10 uM for CYP450 assays and 25 uM for all others). […] Each assay was run with positive and negative controls, and concurrent controls on every plate. The follow-up (secondary) screen tested active chemical-pairs in concentration series, as well as a few additional assays not tested in the primary screen, some selected negative inactives, and several cases re-run in the concentration series for confirmatory purposes.

Sequence of human p21 Activated Kinase 4 (PAK4), PAK4 (gene 10298) (O96013 whole entry, looked up): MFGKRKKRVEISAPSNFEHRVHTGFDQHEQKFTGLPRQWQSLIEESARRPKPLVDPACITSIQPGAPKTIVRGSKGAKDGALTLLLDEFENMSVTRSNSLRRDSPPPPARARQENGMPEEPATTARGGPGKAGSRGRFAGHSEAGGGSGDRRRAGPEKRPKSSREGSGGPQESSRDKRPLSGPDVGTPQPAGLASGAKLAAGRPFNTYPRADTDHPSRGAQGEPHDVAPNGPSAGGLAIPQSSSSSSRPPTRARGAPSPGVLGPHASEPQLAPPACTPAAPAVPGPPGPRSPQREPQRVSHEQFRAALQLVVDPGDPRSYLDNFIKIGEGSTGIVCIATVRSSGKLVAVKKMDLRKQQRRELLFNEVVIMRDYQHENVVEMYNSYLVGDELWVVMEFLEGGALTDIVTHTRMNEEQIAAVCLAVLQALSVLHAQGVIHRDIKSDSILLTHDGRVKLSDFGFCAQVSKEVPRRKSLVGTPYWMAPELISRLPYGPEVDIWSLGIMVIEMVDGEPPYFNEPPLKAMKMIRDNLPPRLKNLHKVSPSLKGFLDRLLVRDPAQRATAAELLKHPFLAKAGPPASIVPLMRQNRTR

| SMILES | outcome |
| --- | --- |
| CCNS(=O)(=O)C(F)(F)C(F)(F)C(F)(F)C(F)(F)C(F)(F)C(F)(F)C(F)(F)C(F)(F)F | inactive |
| C[C@]12C=CC3=C4CCC(=O)C=C4CC[C@H]3[C@@H]1CC[C@@H]2O | inactive |
| COc1cc(C=O)cc2c1[C@H](COC(N)=O)[C@]1(OC(C)=O)ON2C[C@H]2[C@@H]1N2C(C)=O | inactive |
| Cn1cc(-c2ccccc2)c(=O)c(-c2cccc(C(F)(F)F)c2)c1 | inactive |
| Cc1cc(N=Nc2ccccc2C)ccc1N | inactive |

Molecular target: human Matrix Metalloproteinase-9 (MMP9), MMP9 (gene 4318) (UniProt P14780)
Experiment: NVS_ENZ_hMMP9: NovaScreen (NVS) Enzymatic Assay for human Matrix Metalloproteinase-9 (MMP9) (AID 2283190);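 further: cell-free recombinant MMP9 protease activity read by fluorescent substrate signal; active means inhibition seen as loss of fluorescence signal versus DMSO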
Summary of the method: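 Inhibition was scored as loss of fluorescence signal against DMSO controls. The recombinant protease was exposed to chemicals for 1 hour before reading; initial testing used 25 uM in duplicate.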

Sequence of human Matrix Metalloproteinase-9 (MMP9), MMP9 (gene 4318) (P14780 whole entry, looked up): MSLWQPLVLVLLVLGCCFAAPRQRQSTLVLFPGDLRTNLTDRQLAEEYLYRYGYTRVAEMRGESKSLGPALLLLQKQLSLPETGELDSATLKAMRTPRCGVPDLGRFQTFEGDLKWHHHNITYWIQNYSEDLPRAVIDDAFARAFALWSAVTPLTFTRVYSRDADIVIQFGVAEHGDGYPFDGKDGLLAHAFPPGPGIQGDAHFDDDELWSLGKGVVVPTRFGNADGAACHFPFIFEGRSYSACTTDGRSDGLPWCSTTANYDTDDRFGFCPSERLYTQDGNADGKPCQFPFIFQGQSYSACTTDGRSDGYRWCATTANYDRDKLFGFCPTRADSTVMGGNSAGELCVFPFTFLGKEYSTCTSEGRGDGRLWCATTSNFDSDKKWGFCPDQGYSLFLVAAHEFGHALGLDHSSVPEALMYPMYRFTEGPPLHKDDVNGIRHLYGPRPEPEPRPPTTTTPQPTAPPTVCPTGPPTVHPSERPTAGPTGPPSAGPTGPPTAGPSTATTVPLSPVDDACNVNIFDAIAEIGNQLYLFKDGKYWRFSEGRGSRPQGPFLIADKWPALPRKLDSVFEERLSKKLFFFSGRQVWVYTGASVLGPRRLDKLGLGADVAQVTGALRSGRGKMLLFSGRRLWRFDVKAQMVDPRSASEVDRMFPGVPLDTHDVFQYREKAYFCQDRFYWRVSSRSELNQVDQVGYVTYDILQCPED

| SMILES | outcome | AC50 |
| --- | --- | --- |
| c1ccc(C2CO2)cc1 (configuration not stated) | inactive |  |
| Cc1ccc(N=C=O)cc1N=C=O | inactive |  |
| O=Cc1ccco1 | inactive |  |
| CCCCCOC(=O)c1ccccc1C(=O)OCCCCC |  | 12.6 µM (active) |
| Clc1ccc(C(c2ccc(Cl)cc2)C(Cl)(Cl)Cl)cc1 | inactive |  |
| C1=Cc2cccc3cccc1c23 | inactive |  |
| O=[N+]([O-])c1ccc(Oc2ccc(Cl)cc2Cl)cc1 | inactive |  |

Molecular target: human Phosphodiesterase 4A1 (PDE4A1), PDE4A (gene 5141) (UniProt P27815)
Experiment: NVS_ENZ_hPDE4A1: NovaScreen (NVS) Enzymatic Assay for human Phosphodiesterase 4A1 (PDE4A1) (AID 2283191)
Summary of the method: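 Cell-free recombinant human PDE4A1 with fluorescent substrate; product separated by electrophoretic mobility shift, 1 h. Screened at 25 uM, then up to 50 uM in concentration-response; loss of signal fitted against DMSO.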

Sequence of human Phosphodiesterase 4A1 (PDE4A1), PDE4A (gene 5141) (P27815 whole entry, looked up): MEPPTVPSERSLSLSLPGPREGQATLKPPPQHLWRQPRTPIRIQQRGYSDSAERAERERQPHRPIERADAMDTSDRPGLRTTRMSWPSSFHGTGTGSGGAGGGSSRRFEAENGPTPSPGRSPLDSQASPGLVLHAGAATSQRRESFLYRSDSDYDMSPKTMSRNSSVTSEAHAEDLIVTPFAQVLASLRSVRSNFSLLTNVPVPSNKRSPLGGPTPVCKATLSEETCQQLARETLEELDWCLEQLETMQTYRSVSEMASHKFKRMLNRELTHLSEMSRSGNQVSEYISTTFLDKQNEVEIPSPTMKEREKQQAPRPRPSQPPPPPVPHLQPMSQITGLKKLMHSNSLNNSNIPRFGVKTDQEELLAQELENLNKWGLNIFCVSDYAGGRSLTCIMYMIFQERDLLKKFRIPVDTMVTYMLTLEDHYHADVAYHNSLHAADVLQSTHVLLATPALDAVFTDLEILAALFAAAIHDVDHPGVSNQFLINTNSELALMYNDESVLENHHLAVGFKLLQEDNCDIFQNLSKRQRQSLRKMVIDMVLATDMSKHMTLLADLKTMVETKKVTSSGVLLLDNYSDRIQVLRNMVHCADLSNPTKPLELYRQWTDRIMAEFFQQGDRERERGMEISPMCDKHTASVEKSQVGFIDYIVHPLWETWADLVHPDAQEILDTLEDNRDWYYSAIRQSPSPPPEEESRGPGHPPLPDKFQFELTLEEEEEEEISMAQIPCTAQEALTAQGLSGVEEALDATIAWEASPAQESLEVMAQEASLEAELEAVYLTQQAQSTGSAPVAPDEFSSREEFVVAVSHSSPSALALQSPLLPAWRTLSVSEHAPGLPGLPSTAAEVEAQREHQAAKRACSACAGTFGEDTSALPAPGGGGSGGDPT

| SMILES | outcome |
| --- | --- |
| CCNS(=O)(=O)C(F)(F)C(F)(F)C(F)(F)C(F)(F)C(F)(F)C(F)(F)C(F)(F)C(F)(F)F | inactive |
| O=C(Oc1ccc(Br)cc1)N1CCN2CCC1CC2 | inactive |
| CC(C)(C)OOC(C)(C)CCC(C)(C)OOC(C)(C)C | inactive |
| CS(=O)(=O)NC(=O)c1cc(Oc2ccc(C(F)(F)F)cc2Cl)ccc1[N+](=O)[O-] | inactive |
| CN(C)c1ccc(C(=O)c2ccc(N(C)C)cc2)cc1 | inactive |

Molecular target: cAMP-dependent protein kinase catalytic subunit alpha (Homo sapiens) (UniProt P17612)
Experiment: NVS_ENZ_hPKA: NovaScreen (NVS) Enzymatic Assay for human Protein Kinase A (PKA) (AID 2283192)
Summary of the method: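 Recombinant human PKA with specific fluorescent substrate, product separated by electrophoretic mobility shift, read 1 h after dosing. Primary screen at 25 uM in duplicate; actives then run in concentration-response up to 50 uM, activity relative to DMSO.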

| SMILES | outcome | AC50 |
| --- | --- | --- |
| CCNS(=O)(=O)C(F)(F)C(F)(F)C(F)(F)C(F)(F)C(F)(F)C(F)(F)C(F)(F)C(F)(F)F | inactive |  |
| Oc1ccc2ccc3cccc4ccc1c2c34 |  | 6.65 µM (active) |
| CCOc1cccc(C2(N3CCN(c4ccccc4)CC3)CCC(C)CC2)c1 (configuration not stated) | inactive |  |
| CCN(CC)N=O | inactive |  |

Molecular target: human Phosphodiesterase 5 (PDE5), PDE5A (gene 8654) (UniProt O76074)
Experiment: NVS_ENZ_hPDE5: NovaScreen (NVS) Enzymatic Assay for human Phosphodiesterase 5 (PDE5) (AID 2283194)
Summary of the method: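 Recombinant human PDE5 with specific substrate, read 1 h after dosing by fluorescence with electrophoretic mobility-shift separation of substrate and product. Initial single-concentration duplicate screen at 25 uM, actives followed in concentration series; loss of activity versus DMSO.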

| SMILES | outcome | AC50 |
| --- | --- | --- |
| CCNS(=O)(=O)C(F)(F)C(F)(F)C(F)(F)C(F)(F)C(F)(F)C(F)(F)C(F)(F)C(F)(F)F | inactive |  |
| C[C@]12C=CC3=C4CCC(=O)C=C4CC[C@H]3[C@@H]1CC[C@@H]2O |  | 25 µM (active) |
| c1ccc(C2CO2)cc1 (configuration not stated) | inactive |  |
| CCCSC(=O)N(CCC)CCC | inactive |  |
| Nc1ccc(Cl)cc1N |  | 12.6 µM (active) |
| CCN(CC)N=O | inactive |  |
| CCCCC(CC)COC(=O)c1ccc(C(=O)OCC(CC)CCCC)c(C(=O)OCC(CC)CCCC)c1 (configuration not stated) | inactive |  |
| CN(C)c1ccc(C(=O)c2ccc(N(C)C)cc2)cc1 |  | 29.1 µM (active) |
